Assay outcomes (PubChem)
RecA intein inh: inhibitors of M. tuberculosis RecA intein splicing. P9WHJ3. cell-free RecA intein splicing, fluorescence. inhibition, % (test concentration not listed). 290,000 tested, 0.75% active. AID 2221; in the data active = inhibition above about 30%;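 note: 0% = vehicle wells and 100% = reference inhibitor control wells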
Target sequence (P9WHJ3 whole entry, looked up): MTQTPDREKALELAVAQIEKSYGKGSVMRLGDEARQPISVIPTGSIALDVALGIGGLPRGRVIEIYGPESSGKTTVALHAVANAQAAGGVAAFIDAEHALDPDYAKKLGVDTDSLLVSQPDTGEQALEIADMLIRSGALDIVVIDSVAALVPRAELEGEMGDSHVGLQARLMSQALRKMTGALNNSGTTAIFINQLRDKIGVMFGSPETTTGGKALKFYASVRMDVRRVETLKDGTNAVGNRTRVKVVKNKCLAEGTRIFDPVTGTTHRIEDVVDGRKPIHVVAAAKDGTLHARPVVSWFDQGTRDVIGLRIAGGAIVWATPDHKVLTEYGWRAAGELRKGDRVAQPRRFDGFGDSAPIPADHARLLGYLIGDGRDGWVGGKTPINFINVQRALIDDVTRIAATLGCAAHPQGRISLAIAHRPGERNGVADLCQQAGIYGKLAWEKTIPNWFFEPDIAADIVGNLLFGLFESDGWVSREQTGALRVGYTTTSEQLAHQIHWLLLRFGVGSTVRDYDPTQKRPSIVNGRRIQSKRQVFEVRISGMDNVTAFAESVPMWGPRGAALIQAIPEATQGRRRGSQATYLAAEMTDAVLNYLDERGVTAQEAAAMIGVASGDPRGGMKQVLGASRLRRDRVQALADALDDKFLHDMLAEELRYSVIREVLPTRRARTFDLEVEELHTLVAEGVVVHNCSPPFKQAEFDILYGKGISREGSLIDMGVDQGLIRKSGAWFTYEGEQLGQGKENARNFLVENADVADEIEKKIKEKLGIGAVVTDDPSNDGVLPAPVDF
GDH-TPI inh: inhibits GDH-TPI coupling enzymes, artifact for Mtb FBA screen. inhibition, % at 4.8 µM. GDH-TPI coupled enzyme counterscreen, NADH absorbance. 360,000 tested, 1.2% active;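 note: 0% = DMSO wells and 100% = wells lacking the enzyme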
FBA Mtb inh: Mtb fructose-bisphosphate aldolase inhibition; purified M. tuberculosis FBA, fluorescence read-out; inhibition, % at 1 µM; 360,000 tested, 2.3% active; in the data active = inhibition above about 27%;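 note: 0% = vehicle and 100% = reference inhibitor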
CCHFV vOTU inh: CCHFV vOTU protease inhibition | Pep-AMC fluorescence | inhibition, % at 11.5 µM | AID 651958 | 370,000 tested, 0.55% active; note: 0% = vehicle wells with enzyme and 100% = no enzyme wells
Mtb bLac sens: beta-lactam sensitization of Mtb H37Rv; M. tuberculosis H37Rv growth with meropenem, percent inhibition; inhibition, % at 25 µM; 330,000 tested, 0.27% active; call rule not given here;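 note: growth measured after seven days incubation then overnight dye step; 0% = bacteria only wells and 100% = bacteria with antibiotic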
The depositor's hits bear a star; i = inactive; nt = no result shown; + = active, no number. Most compounds without a hit are left out; they make up all but 4.2% or so of the library. Cut-off read from the data, not from the text of the source, unless noted: active = inhibition above about 30%; inactive = the rest.

SMILES | RecA intein inh | GDH-TPI inh | FBA Mtb inh | CCHFV vOTU inh | Mtb bLac sens
Cc1nn(-c2ccccc2)c(C)c1C1C(C#N)=C(N)Oc2n[nH]c(C)c21 (stereo not given) | 62.5* | -13.4 | -1.9 | -14.6 | 1.2
CN(C)c1ccc(/C=N/NC(=O)c2ccc3nc[nH]c3c2)cc1 | -0.8 | 56.1* | -1.3 | 6.1 | 3.0
O=C(c1cccn2c(=O)c3cc(Cl)ccc3nc12)N1CCN(Cc2ccc3c(c2)OCO3)CC1 | -48.2 | 5.6 | 12.7 | -31.8 | 80.5
CCOC(=O)c1c(-n2c(C)cc(/C=C3/C(=O)NC(=O)N(CC)C3=O)c2C)sc2c1CCCC2 | -6.5 | 9.0 | 7.2 | 3.9 | 5.1
Cc1ccc(C(=O)NC2CCCCN(Cc3ccccc3C)C2=O)cc1 (stereo not given) | nt | nt | nt | -0.5 | nt
O=C(O)c1ccc(NS(=O)(=O)c2ccc3c(c2)C(=O)c2ccccc2C3=O)cc1 | nt | 11.4 | 1.3 | -1.7 | -3.4
CN1OC[C@@H]2CN(Cc3ccc4c(c3)OCO4)[C@H](c3ccc(-n4ccnc4)cc3)C[C@@H]21 | nt | nt | nt | 13.8 | nt
COc1cccc(/C(O)=C2\C(=O)C(=O)N(c3ccccn3)C2c2cccc(OC)c2OC)c1 (stereo not given) | nt | 41.2* | -4.6 | 5.8 | 6.7
COc1ccccc1CCC[C@H](CCS(=O)(=O)C(C)C)CC1CCCCC1 | nt | nt | nt | 11.4 | nt
COc1cc(C2(c3ccc(O)c(OC)c3)C(=O)Nc3c(C)cc(Br)cc32)ccc1O | 42.3* | -1.5 | -0.9 | 4.0 | -4.9
CCc1c(C)c2cc(Cl)c(O)c(CN(CC)CC)c2oc1=O | -117.4 | 12.9 | + | -312.9 | -9.8
COc1cc(NC(=O)CCCOc2ccc(Cl)cc2Cl)c(C(=O)O)cc1OC | -0.4 | 13.0 | 0.6 | 4.9 | -1.7
O=S1(=O)c2ccc(N3CCN(Cc4ccccc4F)CC3)cc2Oc2ccccc2CN1Cc1cn(Cc2ccc(F)cc2)nn1 | nt | nt | nt | -0.2 | nt
COc1ccc(-c2cc(=O)c3c(OC)c(OC)c(OC)cc3o2)cc1 | 0.5 | 32.4* | -1.1 | 8.0 | 3.6
Cc1cc(C)c(S(=O)(=O)c2ccccc2C)c(Cl)n1 | 1.8 | 4.3 | -0.3 | -6.8 | 2.8
CC(=O)Nc1ccc(-c2cc(C(=O)O)c3cc4ccccc4cc3n2)cc1 | nt | 2.6 | 24.4 | 4.8 | nt
O=C(NCCN1C(=O)S/C(=C\c2ccccc2Cl)C1=O)C1=COCCO1 | 4.8 | 20.0 | 1.5 | -9.8 | 1.6
O=C1CC(c2ccc3c(c2)OCCO3)Oc2ccccc21 (stereo not given) | 2.8 | 6.6 | -1.0 | 10.0 | 3.2
C/C(=N\NC(=O)c1ccccn1)c1ccc(Cl)cc1 | -1.3 | 7.0 | 0.9 | -13.3 | 97.2
COC(=O)[C@]12C[C@H](CC(=O)NCc3ccc(C)o3)C(=O)N(Cc3ccco3)C1=C[C@H](C(C)C)O[C@@H]2C1CC1 | nt | nt | nt | 3.5 | nt
COCCCn1c(C)nc2c(c1=O)c1nc3ccccc3nc1n2CCc1ccccc1 | -10.8 | 19.8 | 35.9* | nt | 3.4
CCN(c1ccccc1)S(=O)(=O)c1ccc(Cl)c(NC(=O)COC(=O)c2cc(O)c3ccccc3c2O)c1 | 80.3* | nt | nt | nt | -2.5
NNc1ncnc2sc3c(c12)CCC3 | -4.9 | 5.7 | 0.1 | -6.1 | 100.2
COc1ccc(/C=N/NC(=O)c2ccc[nH]2)cc1 | 1.0 | 32.3* | -1.7 | 0.3 | -4.5
C(/C=C/c1ccco1)=N/N1CCN(c2ccccc2)CC1 | 2.5 | 46.6* | -2.9 | 12.2 | 34.9
SMILES | RecA intein inh | GDH-TPI inh | FBA Mtb inh | CCHFV vOTU inh | Mtb bLac sens
COCCCn1c(=NC(=O)c2ccncc2)c(C#N)cc2c(=O)n3cccc(C)c3nc21 | i | 7.0 | + | -168.0 | 2.0
CC(=O)Nc1ccc(/C(C)=N/NC(=O)c2ccc(COc3ccccc3Cl)o2)cc1 | nt | 31.0* | 2.6 | -1.1 | 4.2
COc1cc(/C=C2/SC(=S)N(Cc3ccccc3)C2=O)ccc1OS(C)(=O)=O | 1.6 | 5.7 | 3.5 | -2.4 | -5.1
Cc1cc(C(=O)N/N=C/C=C/c2ccccc2)c(C)o1 | 0.5 | 31.8* | -1.7 | 11.9 | 6.1
CNc1ccc(Cl)cc1C(N)=O | -42.5 | 8.8 | 113.2* | -85.7 | -7.5
COc1cc(/C=C/c2ccc3cccc([N+](=O)[O-])c3n2)ccc1OCC(=O)O | 10.5 | 45.5* | -2.6 | 13.0 | nt
COC(=O)[C@]12C[C@H](CC(=O)NCCCCc3ccccc3)C(=O)N(Cc3ccco3)C1=C[C@H](C(C)C)O[C@@H]2C1CC1 | nt | nt | nt | 22.6 | nt
C=C(C)CSc1nnc(-c2cc(-c3ccccc3)n[nH]2)n1N | nt | nt | nt | -4.6 | nt
Cn1c(SCC(=O)Nc2ccc(S(=O)(=O)Nc3nccs3)cc2)nc2sc3c(c2c1=O)CCCC3 | nt | nt | nt | 9.6 | nt
COc1ccccc1C(=O)Nc1nc2cc3c(cc2s1)OCCO3 | -2.4 | 3.9 | 8.9 | nt | -1.2
COc1ccc(Oc2ccc(N/C=C3\CCCC3=O)cc2)cc1 | -2.5 | 39.5* | -2.7 | 19.5 | 67.8
Cc1c(CC(=O)NCCCO)c(=O)oc2cc3c(cc12)CCC(C)(C)O3 | -0.2 | 22.0 | 182.8* | -175.4 | -6.0
CCOC1=C/C(=C/c2c(N)n3oc(C)cc3nc2=O)C=CC1=O | 37.7* | nt | nt | nt | 3.1
CCCCNC(=O)C1(C(C)=O)CC(C(=O)OCC)=NO1 (stereo not given) | nt | nt | nt | -1.2 | nt
CCN(CC)c1ccc(C=Nc2ccccc2C)c(O)c1 | 0.1 | 37.4* | 2.5 | 21.9 | -3.5
Cn1cccc1/C=N/NC(=O)c1ccccn1 | 2.0 | 30.9* | -0.9 | -1.3 | 99.0
CCOc1ccccc1Nc1ncnc2ccccc12 | nt | 6.9 | 188.7* | 9.4 | 3.6
CCOC(=O)COc1ccc2c(c1)C(=O)CC(C)(c1cccnc1)O2 (stereo not given) | -8.6 | -3.8 | 59.3* | nt | 99.5
CC1CN(C(C)C)C(=S)N(c2ccccc2)C1=O (stereo not given) | nt | 15.9 | -8.0 | 16.0 | nt
COCC(=O)NCC1CCN(C(=O)C(=O)c2cccs2)CC1 | nt | nt | nt | -7.6 | nt
CCCCn1c(=NC(=O)c2cccnc2)c(C#N)cc2c(=O)n3cccc(C)c3nc21 | i | 6.4 | 193.9* | -72.7 | 2.1
O=[N+]([O-])c1c(Nc2ccccc2O)ccc2nonc12 | 0.1 | 5.5 | -6.6 | 10.9 | 52.1
C1=C(c2ccccc2)Nc2nnnn2C1 | -60.4 | 0.0 | 86.7* | -13.1 | 11.4
O=C(NN=Cc1ccc(N(CCCl)CCCl)cc1)C(=O)c1c[nH]c2ccccc12 | nt | 43.2* | -2.1 | 28.9 | nt
CCCc1[nH]n(-c2ccc([N+](=O)[O-])cc2)c(=O)c1C=NCCCn1ccnc1 | 0.9 | 31.9* | -1.0 | -2.3 | 6.5
COc1cc(/C=C/c2ccc3c([N+](=O)[O-])cccc3n2)ccc1OCC(=O)O | 4.7 | 38.8* | -4.1 | -8.8 | 99.2
O=C(Nc1ccc(/C=C/c2nc3ccccc3o2)cc1)c1ccc(F)cc1 | -1.5 | 32.7* | 4.4 | 6.4 | 27.5
c1ccc2sc(N3CCOCC3)nc2c1 | -2.8 | 0.9 | -0.4 | 0.3 | nt
O=C(CCc1ccc(O)cc1)NN=Cc1ccc2c(c1)OCO2 | nt | 11.5 | -2.6 | -5.2 | nt
C=CCn1c(O)c(N=NC(=O)CNC(=O)/C=C/c2ccc(OC)cc2)c2ccccc21 | -1.5 | 37.5* | -0.1 | 5.1 | 21.1
